Inconclusive results are not listed. Calls of active or inactive are those of the source. Unless noted, calls follow the shape of the dose curve; as a rule, active = well fitted curve in the direction sought with a large enough effect in the repeat runs; inconclusive = weak or mixed curves; inactive = no such curve, though single readings can be large; an effect the other way counts as inactive or inconclusive.
How the values were obtained:
[1] = qHTS assay for small molecule agonists of the p53 signaling pathway (AID 651631; calls by dose curve; also: nearly all actives have a fitted effect of over 15% in size)
Procedure, shortened: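 HCT-116 p53RE-bla reporter line, 16 h compound treatment at 37 °C, then fluorescence after 2 h with B/G FRET substrate.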

[2] = qHTS assay for small molecule agonists of the p53 signaling pathway - cell viability (AID 651633; calls by dose curve;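 also: p53RE-bla HCT reporter cells with a stable beta-lactamase p53 reporter; series mostly up to about 83 µM; nearly all actives have a fitted effect of over 30% in size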)
Procedure, shortened: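 p53RE-bla cells, seeded at 4,000 per well and rested 5 h at 37 C/5% CO2, received compounds in DMSO for 16 h at 37 C. CellTiter-Glo was then added, and luminescence was read after 30 min at room temperature to gauge cytotoxicity.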

[3] = qHTS assay for small molecules that induce genotoxicity in human embryonic kidney cells expressing luciferase-tagged ATAD5 - cell viability (AID 651634; calls by dose curve; also: nearly all actives have a fitted effect of over 25% in size)
Procedure, shortened: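 Cells (HEK293T, luciferase-tagged ATAD5) are seeded at 2,000 per well, dosed with compound or DMSO vehicle, and incubated 15.5 hr at 37C and 5% CO2. CellTiter-Fluor is added for 30 min before fluorescence is measured.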

[4] = qHTS assay for small molecule disruptors of the mitochondrial membrane potential - cell viability (AID 720634; calls by dose curve;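 also: human HepG2 liver cancer cells; series mostly up to about 83 µM; nearly all actives have a fitted effect of over 20% in size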)
Procedure, shortened: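 Cytotoxicity was measured by ATP quantitation in HepG2 wells that had first been treated with compound for 1 hr and stained with m-MPI dye; CellTiter-Glo incubation was 30 min at room temperature.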

[5] = qHTS assay for small molecule disruptors of the mitochondrial membrane potential (AID 720635)
Procedure, shortened: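 HepG2 cells (2,000/well) attached overnight at 37C, then took compound for 1 hr at 37C, 5% CO2. Mito-MPS dye was added for 30 min; fluorescence was read at 490/535 nm (monomers) and 540/590 nm (aggregates).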

[6] = qHTS assay to test for compound auto fluorescence at 535 nm (green) in HepG2 cells (AID 720675)
[7] = qHTS assay to test for compound auto fluorescence at 460 nm (blue) in HEK293 cells (AID 720678)
Procedure, shortened: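 Blue-channel (Ex/Em 405/460 nm) intensity measured in HEK293 cultures after overnight compound exposure at 37C; signal expressed relative to triamterene. Cells plated 2,000 per well in 10% dialyzed FBS medium and allowed 4-5 hr to attach.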

[8] = qHTS assay to test for compound auto fluorescence at 590 nm (red) in HEK293 cells (AID 720679)
Procedure, shortened: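 Red-channel autofluorescence (Ex/Em 540/590 nm; Rose Bengal sodium reference) was measured after overnight 37C, 5% CO2 exposure of attached HEK293 cells, 2,000 per well in medium with 10% dialyzed FBS.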

[9] = qHTS assay to test for compound auto fluorescence at 535 nm (green) in HEK293 cells (AID 720680)
[10] = qHTS assay to test for compound auto fluorescence at 460 nm (blue) in HEK293 cell free culture (AID 720681)
Procedure, shortened: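 Test compounds were pinned into cell-free culture medium (DMEM with 10% FBS) and fluorescence was read directly at Ex/Em 405/460 nm. Signals were expressed as fluorescence equivalents of triamterene, with DMSO vehicle as control.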

[11] = qHTS assay to test for compound auto fluorescence at 535 nm (green) in HEK293 cell free culture (AID 720682)
Procedure, shortened: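 Steps: dispense DMEM/10% FBS into empty wells; pin in compound or DMSO; measure fluorescence at 485/535 nm. Values are fluorescein equivalents.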

[12] = qHTS assay to test for compound auto fluorescence at 590 nm (red) in HEK293 cell free culture (AID 720683)
Procedure, shortened: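 Tox21 10K library compounds were pinned into cell-free DMEM with 10% FBS and fluorescence was read at excitation 540 nm. Activity is expressed as Rose Bengal sodium equivalency.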

[13] = qHTS assay to test for compound auto fluorescence at 590 nm (red) in HepG2 cell free culture (AID 720684)
Procedure, shortened: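 Readout: intrinsic compound fluorescence at 590 nm emission after 540 nm excitation, scaled to Rose Bengal sodium. Matrix was cell-free MEM with 10% FBS; DMSO vehicle wells served as control.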

[14] = qHTS assay to test for compound auto fluorescence at 460 nm (blue) in HepG2 cell free culture (AID 720685)
Procedure, shortened: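 Cell-free plates of MEM plus 10% FBS received 23 nL compound or DMSO vehicle; blue-channel (405/460 nm) intensity scored against triamterene as reference fluorophore.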

[15] = qHTS assay to test for compound auto fluorescence at 535 nm (green) in HepG2 cell free culture (AID 720686)
[16] = qHTS assay for small molecules that induce genotoxicity in human embryonic kidney cells expressing luciferase-tagged ATAD5 (AID 651632); also: nearly all actives have a fitted effect of over 15% in size
Procedure, shortened: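 Cells were seeded at 2,000 per well, dosed with compound, and incubated 16 hr at 37C in 5% CO2. Luciferase activity was then quantified after a 30 min room-temperature incubation with Amplite.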

[17] = qHTS assay to test for compound auto fluorescence at 590 nm (red) in HepG2 cells (AID 720674)
Procedure, shortened: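 Intrinsic compound fluorescence in the red window (Ex/Em 540/590 nm) is measured in attached HepG2 cells exposed for 1 hr, DMSO vehicle as baseline, benchmarked to Rose Bengal sodium.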

[18] = qHTS assay to test for compound auto fluorescence at 460 nm (blue) in HepG2 cells (AID 720687)
Procedure, shortened: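 Cells (2,000/well in MEM with 10% FBS) attached overnight at 37 C, then were exposed to compound or DMSO for 1 hr at 37 C, 5% CO2. Fluorescence read at Ex/Em 405/460 nm, expressed as triamterene-equivalent signal.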

[19] = biological target: Glucocorticoid receptor (Homo sapiens) (UniProt P04150); experiment: qHTS assay to identify small molecule antagonists of the glucocorticoid receptor (GR) signaling pathway (AID 720692; active = well fitted inhibition curve with a large enough effect in the signal ratio in the repeat runs, not every such curve was filed as active; the % refers to the signal ratio)
Sequence of Glucocorticoid receptor (Homo sapiens) (P04150 whole entry, looked up): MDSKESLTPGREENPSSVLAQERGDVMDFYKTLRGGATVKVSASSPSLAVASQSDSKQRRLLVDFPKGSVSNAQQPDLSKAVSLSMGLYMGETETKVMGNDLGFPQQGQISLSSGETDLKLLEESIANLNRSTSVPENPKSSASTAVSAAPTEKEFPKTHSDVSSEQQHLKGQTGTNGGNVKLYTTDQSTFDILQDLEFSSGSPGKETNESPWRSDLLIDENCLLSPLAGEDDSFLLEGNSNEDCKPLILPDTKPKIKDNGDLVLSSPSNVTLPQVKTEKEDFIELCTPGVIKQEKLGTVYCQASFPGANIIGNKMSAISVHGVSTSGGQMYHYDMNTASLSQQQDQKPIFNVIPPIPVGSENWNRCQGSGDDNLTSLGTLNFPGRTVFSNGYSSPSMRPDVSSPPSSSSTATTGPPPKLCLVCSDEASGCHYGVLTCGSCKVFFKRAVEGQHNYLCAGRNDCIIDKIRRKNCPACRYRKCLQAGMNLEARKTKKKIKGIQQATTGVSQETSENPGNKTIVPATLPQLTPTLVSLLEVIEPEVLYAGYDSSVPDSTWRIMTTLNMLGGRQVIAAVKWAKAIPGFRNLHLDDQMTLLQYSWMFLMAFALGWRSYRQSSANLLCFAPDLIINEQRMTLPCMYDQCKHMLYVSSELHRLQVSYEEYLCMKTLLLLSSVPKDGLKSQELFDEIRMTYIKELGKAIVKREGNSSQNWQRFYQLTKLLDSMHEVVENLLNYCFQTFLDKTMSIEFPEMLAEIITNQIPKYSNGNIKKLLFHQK
Procedure, shortened: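 Antagonism was scored as loss of dexamethasone-driven (5 nM final) reporter signal in HeLa cells bearing a glucocorticoid response element–beta-lactamase construct, after 18 h compound exposure at 37 C and 2 h FRET substrate loading.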

[20] = biological target: Glucocorticoid receptor (Homo sapiens) (UniProt P04150); experiment: qHTS assay to identify small molecule agonists of the glucocorticoid receptor (GR) signaling pathway (AID 720691; active = well fitted activation curve with a large enough effect in the signal ratio in the repeat runs, not every such curve was filed as active; the % refers to the signal ratio)
Procedure, shortened: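 Steps: seed GR-bla HeLa cells, incubate 4 h at 37 C/5% CO2; pin-transfer DMSO-dissolved compounds; incubate 18 h at 37 C; add LiveBLAzer B/G FRET substrate; after 2 h at room temperature, measure fluorescence.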

Measured: Potency

O=C(O)Cc1ccccc1Oc1ccc(Cl)cc1Cl
inactive: [1] | [2] | [3] | [4] | [5] | [6] | [7] | [8] | [9] | [10] | [11] | [12] | [13] | [14] | [15]

CCC(C)SSC(C)CC (centres undefined)
inactive: [1] | [16] | [2] | [3] | [17] | [6] | [7] | [8] | [9] | [10] | [11] | [12] | [13] | [14] | [18] | [19]

COc1cc(OC)cc(OC)c1
inactive: [1] | [2] | [3] | [4] | [17] | [6] | [7] | [8] | [9] | [10] | [11] | [12] | [13] | [14] | [15]

CCc1ncc(C)[nH]1
inactive: [1] | [2] | [3] | [4] | [17] | [6] | [7] | [8] | [9] | [10] | [11] | [12] | [13] | [14] | [15] | [19]

Cc1ccc(O)c(C(=O)c2ccccc2)c1
inactive: [1] | [2] | [3] | [4] | [17] | [6] | [7] | [8] | [9] | [10] | [11] | [12] | [13] | [14] | [15] | [18]

CCCCCCCOC(C)=O
inactive: [1] | [2] | [3] | [4] | [17] | [6] | [7] | [8] | [9] | [10] | [11] | [12] | [13] | [14] | [15]

Cc1ccc2ccccc2n1
inactive: [1] | [2] | [3] | [4] | [5] | [6] | [7] | [8] | [9] | [11] | [12] | [13] | [14] | [15] | [18] | [20]

O=S(=O)(O)CC(O)CCl (centres undefined)
inactive: [1] | [16] | [2] | [3] | [17] | [6] | [7] | [8] | [10] | [11] | [12] | [13] | [14] | [15]

C=COCCCCO
inactive: [1] | [2] | [3] | [4] | [17] | [6] | [7] | [8] | [9] | [10] | [11] | [12] | [13] | [14] | [18] | [20] | [19]

N=C(N)N
inactive: [1] | [2] | [3] | [4] | [5] | [17] | [6] | [7] | [8] | [9] | [10] | [11] | [12] | [13] | [14] | [15] | [18] | [20] | [19]

CN1C(CCl)Nc2cc(Cl)c(S(N)(=O)=O)cc2S1(=O)=O (centres undefined)
inactive: [1] | [2] | [3] | [4] | [17] | [6] | [7] | [8] | [9] | [11] | [12] | [13] | [14] | [15] | [18] | [20] | [19]

COC(=O)c1ccccc1Cl
inactive: [1] | [16] | [2] | [3] | [17] | [6] | [7] | [8] | [9] | [11] | [12] | [13] | [14] | [15] | [18] | [20] | [19]

CCCC(=O)OC
inactive: [1] | [2] | [3] | [4] | [5] | [17] | [6] | [7] | [8] | [9] | [10] | [11] | [12] | [13] | [14] | [18]

CC1(C)CC(N)CC(C)(C)N1
inactive: [1] | [16] | [2] | [3] | [17] | [6] | [7] | [8] | [10] | [11] | [12] | [13] | [14] | [15] | [18]

From PubChem BioAssay (Tox21)
